# SARS 3CLpro inh – SARS-CoV 3CLpro protease inhibition | P0C6X7 | AID 1706 | 0.14% of 290,000 active | inhibition, % at 6 µM | recombinant SARS-CoV 3CLpro, quenched FRET peptide cleavage; in the data active means inhibition above about 12%
# Anthrax LF prot – inhibitors of Bacillus anthracis lethal factor protease | inhibition, % at 10 µM | multiplex microsphere protease cleavage assay, LF | P15917 | 0.12% of 360,000 active | AID 588501
# Target sequence (P15917 whole entry, looked up): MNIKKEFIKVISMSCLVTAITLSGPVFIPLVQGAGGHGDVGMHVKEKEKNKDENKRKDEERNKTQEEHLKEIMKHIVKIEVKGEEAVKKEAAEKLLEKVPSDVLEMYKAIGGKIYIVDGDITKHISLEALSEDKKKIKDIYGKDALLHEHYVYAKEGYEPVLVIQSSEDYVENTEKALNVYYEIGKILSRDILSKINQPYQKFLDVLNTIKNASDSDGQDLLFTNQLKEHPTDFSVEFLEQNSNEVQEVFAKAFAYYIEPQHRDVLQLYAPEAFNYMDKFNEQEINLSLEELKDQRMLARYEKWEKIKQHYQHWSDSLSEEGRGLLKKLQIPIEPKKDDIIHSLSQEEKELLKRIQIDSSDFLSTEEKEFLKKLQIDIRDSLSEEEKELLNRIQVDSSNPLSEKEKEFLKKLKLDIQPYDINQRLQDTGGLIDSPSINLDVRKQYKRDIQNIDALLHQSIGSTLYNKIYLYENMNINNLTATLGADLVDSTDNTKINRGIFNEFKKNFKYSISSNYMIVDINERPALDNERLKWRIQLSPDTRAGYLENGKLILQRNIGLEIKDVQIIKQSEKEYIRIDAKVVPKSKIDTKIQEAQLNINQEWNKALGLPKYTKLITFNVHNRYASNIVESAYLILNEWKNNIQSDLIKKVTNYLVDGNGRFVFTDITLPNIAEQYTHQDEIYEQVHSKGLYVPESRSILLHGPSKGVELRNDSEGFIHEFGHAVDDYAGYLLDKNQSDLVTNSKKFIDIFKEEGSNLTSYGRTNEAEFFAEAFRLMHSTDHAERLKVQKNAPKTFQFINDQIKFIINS
# BoNT A protease – BoNT A light chain protease inhibition; multiplex microsphere protease substrate cleavage, flow cytometry; inhibition, % at 10 µM; 0.17% of 360,000 active; AID 588499
# BJeLR lethal – BJeLR cell viability loss | AID 1554 | BJeLR (HRASV12) viability, CellTiter-Glo ATP luminescence, 48 h | inhibition, % (test concentration not listed) | 0.17% of 300,000 active; in the data active means inhibition above about 50%; inconclusive means no clear call, values can overlap the other calls
# BoNT F protease – BoNT F light chain protease inhibition; Multiplex microsphere protease cleavage assay, flow cytometry; inhibition, % at 10 µM; 0.22% of 360,000 active; AID 588497; in the data active means inhibition above about 35%, passing the limit was not always enough; inconclusive means no clear call, values can overlap the other calls
# Bead autofluor – compound fluorescence in toxin protease inhibitor counterscreen | fluorescence intensity (no concentration beside the values) | 3.1% of 360,000 active | compound autofluorescence counterscreen, microsphere flow cytometry; stronger effect = higher value; in the data active means fluorescence intensity above about 16000; inconclusive means no clear call, values can overlap the other calls
# Numbers stand for hits; - = inactive; ? = inconclusive; . = not tested or not shown. Sampled rows, rich in hits. Any-hit rate of the full collection: about 3.6%. Unless noted, no stated cut-off is given here; in the data, active means inhibition above about 30%; inconclusive means no clear call, values can overlap the other calls; inactive means below that.
SMILES,SARS 3CLpro inh,Anthrax LF prot,BoNT A protease,BJeLR lethal,BoNT F protease,Bead autofluor
CN(C)CCN1C(=O)c2ccccc2C1=O,.,-,-,.,-,-
CC(=O)c1c(C)[nH]c(C(=O)N2CCN(c3ccc(F)cc3)CC2)c1C,-,-,-,-,-,23763
Cc1ccc(CNC(=O)Cc2ccc(-c3ccccc3)cc2)cc1,-,-,-,-,-,25102
COc1cc(NC(=O)CSc2nc3ccccc3c(=O)n2C)ccc1NC(=O)c1ccco1,-,-,-,-,-,17911
CC(=O)OC1CSc2nc3ccccc3n2C1 (stereo unspecified),-,-,-,-,-,?
CC(=Nc1ccccc1)C1=C(O)CC(C)(C)CC1=O,-,-,-,-,-,-
Cc1cc(Br)ccc1OCC(=O)N(Cc1nc(-c2ccccc2)no1)C(C)C,-,-,-,-,-,20443
Cc1c(Cl)cccc1NC(=O)Cn1c(CCC(=O)O)ccc1-c1ccccc1,-,-,-,-,48.3,-
COc1ccc(N(C(=O)c2ccco2)S(=O)(=O)c2ccccc2)cc1,-,-,-,-,-,-
COc1cccc(-n2c(O)c(C=NCc3ccc4c(c3)OCO4)c(=O)[nH]c2=O)c1,-,-,-,-,-,22432
O=C(/C=C/c1ccc(Br)cc1)NC1CCCCCC1,-,-,-,-,-,21525
COc1cc(-c2nn3c(COc4ccccc4)nnc3s2)cc(OC)c1OC,-,-,-,-,-,23486
Cc1cc(C)cc(OCC(=O)Nc2cccc(C(=O)O)c2)c1,-,-,?,-,-,17933
O=C(NC(Nc1ncc(S(=O)(=O)c2ccc([N+](=O)[O-])cc2)s1)(C(F)(F)F)C(F)(F)F)c1ccc(Cl)cc1,-,-,-,70,-,-
Cc1ccc(Cn2c(=O)c3ccccc3n3c(CCC(=O)O)nnc23)cc1,-,-,-,-,-,-
Cc1ccc(S(=O)(=O)c2nc(NCc3ccc4c(c3)OCO4)sc2Cl)cc1,-,-,-,-,-,25130
O=C(O)CN1C(=O)C2(OCCCO2)c2ccccc21,-,-,-,-,-,23379
CC(C)(CNC(=O)c1cccc(S(=O)(=O)Nc2ccc(Br)cc2)c1)N1CCOCC1,.,.,.,-,.,.
COc1ccc(CCNC(=O)CSc2nnc(CNc3ccc(Cl)cc3)o2)cc1OC,-,-,-,-,-,21392
CCOC(=O)C1(CCOc2ccccc2)CCN(Cc2ccc(O)c(OC)c2)CC1,-,-,-,-,-,-
CCc1ccc(C(=O)CCC(=O)Nc2cccc(S(=O)(=O)N3CCCCC3)c2)cc1,.,-,-,.,?,-
COc1cccc(-c2cc(C(=O)NCc3ccc(Cl)cc3)no2)c1,-,-,-,-,-,-
CCn1c(C)nc2cc(C(=O)NNS(=O)(=O)c3c(C)c(C)cc(C)c3C)ccc21,-,-,-,-,-,24040
O=C(Nc1ccccc1[N+](=O)[O-])OCC=Cc1ccccc1,.,-,-,.,-,-
CC1(c2ccccc2Cl)NC(=O)N(CC(=O)Nc2ccc(N3CCCCC3)cc2)C1=O (stereo unspecified),.,-,-,-,-,-
SMILES,SARS 3CLpro inh,Anthrax LF prot,BoNT A protease,BJeLR lethal,BoNT F protease,Bead autofluor
O=C(Nc1ccccc1Cl)N1CCN(c2ccc3nnc(-c4ccc(F)cc4)n3n2)CC1,-,-,?,-,-,20523
CC1(C)CC(=O)C(C2(O)C(=O)N(Cc3ccccc3)c3ccccc32)CO1 (stereo unspecified),-,-,?,-,-,22533
CCOC(=O)c1ccc(NC(=O)NC2CCN(CC(=O)NCc3ccc4c(c3)OCO4)CC2)cc1,-,-,-,-,-,-
N#CCCOC1(C#CCN2CCCC2)CCCCC1,-,-,-,-,?,-
CCOC(=O)N1CCN(C(=O)c2ccc3c(=O)n(-c4ccc(OC)cc4)c(=S)[nH]c3c2)CC1,-,-,-,-,-,-
CCN(CC)C(=O)CSc1nc2c(sc(=S)n2CC)c(=O)n1-c1ccccc1,-,-,?,-,-,22153
COc1ccc(C2=NN(C(=O)c3ccccc3)C(c3ccc(OC)c(OC)c3)C2)c(OC(C)=O)c1 (stereo unspecified),-,-,-,-,-,-

# Screens from PubChem.
